Assay outcomes deposited in PubChem by National Center for Advancing Translational Sciences (NCATS).
D3 ag – agonists of human D3 dopamine receptor; P35462; D3R DiscoveRx beta-arrestin cells, luminescence, 90 min; max activation, %; 410,000 compounds, 0.58% hits; AID 652048; in the data active = max activation above about 30%
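Cells at 1500/well, incubated overnight, then treated with pinned compounds (dopamine as control) for 90 min at 37 degrees C. DiscoveRx reagent added for 30 - 60 minutes at room temperature; luminescence read.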
GLP1R inv ag – inverse agonists of human GLP-1 receptor; P43220; HEK293 GLP-1R CRE-luciferase, luminescence, 24 h; GLP-1R form is constitutively active; Potency, µM (series often up to 38.3 µM), actives largely listed as inhibitors; 410,000 compounds, 1.6% hits; also: nearly all actives have a fitted effect of over 55% in size
Target sequence (P43220 whole entry, looked up): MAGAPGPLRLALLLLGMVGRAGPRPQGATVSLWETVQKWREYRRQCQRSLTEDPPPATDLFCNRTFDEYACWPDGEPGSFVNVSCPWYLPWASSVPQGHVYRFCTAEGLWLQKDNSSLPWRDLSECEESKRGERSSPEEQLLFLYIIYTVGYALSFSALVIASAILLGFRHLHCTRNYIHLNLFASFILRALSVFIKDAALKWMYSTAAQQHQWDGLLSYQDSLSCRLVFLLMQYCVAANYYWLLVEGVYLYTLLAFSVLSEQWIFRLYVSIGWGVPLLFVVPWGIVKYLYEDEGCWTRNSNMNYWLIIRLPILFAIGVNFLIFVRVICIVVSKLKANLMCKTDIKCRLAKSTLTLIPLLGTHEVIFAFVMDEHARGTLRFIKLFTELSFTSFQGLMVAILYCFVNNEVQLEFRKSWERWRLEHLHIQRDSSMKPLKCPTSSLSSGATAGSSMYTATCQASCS
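Constitutively active GLP-1R drives a cAMP-responsive luciferase in stably transfected HEK293 cells; test compounds are added after overnight (12 h) attachment and left 24 hr, and signal loss in luminescence marks inhibition.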
DRD3 antagonist – antagonists of human D3 dopamine receptor. P35462. D3R cells, DiscoveRx beta-arrestin luminescence, antagonist mode; hits give low values. max response, negative = inhibition, %. 360,000 compounds, 2.5% hits; in the data active = max response below about -50%; inconclusive = no clear call, values can overlap the other calls
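Cells plated overnight at 1500 cells/well, then exposed to library compounds with dopamine controls for 90 minutes at 37 degrees C. DiscoveRx reagent added for 30–60 minutes at room temperature; luminescence read, quantitative HTS format.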
GLP-1R agonist – activates the human GLP-1 receptor; P43220; 380,000 compounds, 0.007% hits; Potency, µM (top dose mostly 45.6 µM), hits mostly activators; HEK293 GLP-1R CRE-luciferase, luminescence, 4-6 h; cells express a hypersensitive GLP-1R form
Large screens that a line does not name were inactive. Hits are enriched below; roughly 4.3% of the tested compounds scored in any of these assays. Unless noted, calls follow the shape of the dose curve; as a rule, active = well fitted curve in the direction sought with a large enough effect; inconclusive = small, poorly fitted or top-dose-only effect, or another doubt; inactive = no such curve, though single readings can be large; an effect the other way counts as inactive or inconclusive.

CC12CCC(=O)N1C(C(=O)Nc1nc3ccc(Cl)cc3s1)CS2 (centres undefined)	GLP1R inv ag 2.8µM
O=C1Nc2cc(C(=O)NCCCN3CCCC3)ccc2S/C1=C\c1ccccc1	GLP1R inv ag 10µM
Cc1c(CCC(=O)NCCCn2ccnc2)c(=O)oc2c(C)c3oc4c(c3cc12)CCCC4	none
COc1ccc(-c2sc3ccc(OC)cc3c2-c2ccc(OCCN3CCOCC3)cc2)cc1	GLP1R inv ag 10µM
Cc1ccc(NC(=O)c2cc3c(=O)n(Cc4ccco4)ccc3nc2C)cc1C	D3 ag 65.3, GLP1R inv ag inconclusive (no result: DRD3 antagonist, GLP-1R agonist)
O=S(Cc1cc(Oc2ccccc2)nc(-c2ccccc2)n1)c1ccccc1 (centres undefined)	GLP1R inv ag 10µM
Cc1cccc(NC(=S)NC2CC3CCCC(C2)N3Cc2ccco2)c1 (centres undefined)	GLP1R inv ag inconclusive, DRD3 antagonist -60.8
O=C(Nc1ccc(F)c(Cl)c1)N1CC=C(c2c[nH]c3ccccc23)CC1	none (no result: DRD3 antagonist, GLP-1R agonist)
O=C(NCCC1CCCC1)c1cccs1	none
CC(=O)c1ccc(Nc2nc(=O)c3cccnc3s2)cc1	none
CCN1C(=O)C(Cc2nc3ccccc3c(=O)n2-c2ccc(OC)cc2)c2ccccc21 (centres undefined)	none (no result: DRD3 antagonist, GLP-1R agonist)
CCOc1ccc(C(=O)Nc2ccc(S(=O)(=O)Nc3nc(C)cc(C)n3)cc2)cc1OC	none (no result: DRD3 antagonist, GLP-1R agonist)
COc1ccc(C(NC(=O)C2CCN(CCCc3ccccc3)CC2)c2ccccn2)cc1 (centres undefined)	none
CCOC(=O)C1(CCOc2ccccc2)CCN(Cc2nccn2CC)CC1	GLP1R inv ag 10µM
COc1cc(/C=C2\NC(=S)N(C)C2=O)ccc1O	none
CN(CCOc1ccc(Cl)cc1)Cc1cccc(S(=O)(=O)N(C)C)c1	D3 ag 47, GLP1R inv ag inconclusive
O=C(c1ccc2c3c(cccc13)CC2)C1CCCN(Cc2ccc(OCCO)cc2)C1 (centres undefined)	GLP1R inv ag inconclusive, DRD3 antagonist -97
O=[N+]([O-])c1ccc(NN=Cc2cc(Br)ccc2O)nc1	GLP1R inv ag 2.82µM, DRD3 antagonist inconclusive
CCOc1cc(/C=C2\CCCC(C(=O)C(F)(F)F)=C2O)ccc1O	DRD3 antagonist -52.2
CCCN1CCC(N(CCc2ccccc2)Cc2ccccc2)CC1	GLP1R inv ag inconclusive, DRD3 antagonist -97
CC(C)CC(c1nnnn1Cc1ccco1)N1CCN(C2CCCC2)CC1 (centres undefined)	DRD3 antagonist -59.7
CC[C@]12c3[nH]c4cc(-c5ccco5)ccc4c3CCN1C(=O)[C@@H](CC(=O)NCCC1=CCCCC1)C[C@@H]2C(=O)N1CCN(C(=O)c2ccco2)CC1	GLP1R inv ag 7.9µM
CCC[C@@H](CN1CCC[C@H]1CN1C(N)=NC[C@H]1CC(C)C)N1C[C@@H]([C@H](C)CC)N(CCc2ccc(Cl)c(Cl)c2)C1=N	DRD3 antagonist inconclusive
COc1ccc(C(=O)NC(C(=O)N2CCN(C/C=C/c3ccccc3)CC2)C(C)C)cc1 (centres undefined)	none
CN1[C@@H]2CCC[C@@H]1CC(NC(=O)c1nn(C)c3ccccc13)C2 (some centres undefined)	none (no result: D3 ag, GLP1R inv ag, DRD3 antagonist)
Cc1cc2c3c(c1)C(C)(c1ccccc1)CC(C)(C)N3C(=O)C21C(C#N)=C(N)OC2=C1C(=O)CC(C)(C)C2 (centres undefined)	GLP1R inv ag inconclusive
O=C(NCc1ccccc1Cl)c1cc2c(s1)CS(=O)(=O)C2	none
Cc1ccc(-n2ncc3c2CC(C)(C)CC3NC(=O)CCn2cncn2)cc1 (centres undefined)	none
COCCn1c(C)cc(C(=O)CSc2cc(C)c3ccccc3n2)c1C	GLP1R inv ag 13µM
COCCCNCCOCCOc1ccccc1-c1ccccc1	none
COCCNC(=O)c1cccc(OC2CCN(Cc3ccc(C(=O)OC)cc3)CC2)c1	none
Cc1onc(-c2ccccc2Cl)c1C(=O)NCc1nc(-c2ccc(C(F)(F)F)cc2)no1	GLP1R inv ag 10µM
CSc1nc(=O)n(CCC#N)nc1SC	DRD3 antagonist -65.0
Cc1cccc(CN2C(=O)c3ccccc3Sc3ccc(C(=O)NCc4cccs4)cc32)c1	GLP1R inv ag inconclusive (no result: DRD3 antagonist, GLP-1R agonist)
CN(CCC#N)c1ccc(C=C(C#N)c2ccc(Br)cc2)cc1	GLP1R inv ag 10µM
CCc1cccc(C)c1NC(=O)Cn1cc2c(n1)CCCC2	GLP1R inv ag inconclusive (no result: DRD3 antagonist, GLP-1R agonist)
CC(C)(C)n1nnnc1C(c1ccccc1OC(F)(F)F)N1CCN(C/C=C/c2ccccc2)CC1 (centres undefined)	GLP1R inv ag inconclusive
O=C(Nc1cccc(F)c1)NC1CCN(Cc2ccccc2)CC1	GLP1R inv ag inconclusive, DRD3 antagonist -82
CCCCn1nnc(NC(=O)COc2cc(C)ccc2C(C)C)n1	GLP1R inv ag 7.9µM
Cc1cccc(OCC(=O)NC2CCCc3ccccc32)c1C (centres undefined)	GLP1R inv ag 2µM
COc1ccc(/C=C/C(=O)Nc2ccc(OC)nc2)cc1	GLP1R inv ag inconclusive
CN(C)c1ccc(C(=O)Nc2c(C(=O)NC(C)(C)C)oc3ccccc23)cc1	none (no result: DRD3 antagonist, GLP-1R agonist)
